# Assay results: the supplement of paper PMC10338343
# ± gives the standard deviation. In all, about 3,000 sequences were measured (“pre-steady-state target cleavage rate”: median about 0.0079, highest 2% from about 0.2 on). Many of the other results were omitted from the sample, so the highest values are more common in it than they were.
# Tested on: MILI (PIWIL2) piRISC loaded with piRNA #2 (26 nt)
# Assay: pre-steady-state target cleavage rate (min^-1); MIWI and MILI are mouse PIWI proteins and EfPiwi is from a freshwater sponge; tags in brackets are library labels; higher = faster piRNA-guided slicing of the target
# Conditions: guide: piRNA #2 5'p-UUAGGUAACCCAGUAGAUCCAGAGGA; auxiliary factor: 500 nM mouse GTSF1
# Protocol: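 Cleave-'n-Seq: a library of target RNAs (target site embedded in constant flanks, ACAGCATTCCGCGTTAGTGATATCCG... 5' flank; DNA-blocked outside the site) at 0.1 nM was incubated with 1 nM active mouse MILI or MIWI piRISC (synthetic 5'-monophosphorylated piRNA guide) with or without 500 nM mouse GTSF1 at 33 °C for 1 min to 16 h. Uncleaved targets were sequenced and normalised to non-target controls, and the pooled three trials were fitted to a burst-and-steady-state model to give the pre-steady-state cleavage rate (min^-1; k3 is constrained to at most 1e-4). Sequence is the target site only; target names encode pairing extent (gX:gY) and contiguous / 1-mismatch / 2-mismatch / bulge geometry. Fits with R² ≤ 0 are excluded.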
row,Sequence,pre-steady-state target cleavage rate
1,CUUAUCCUCUGGAUCUACUGGGUUACCUAC [g2:g26:cont:t1C],0.105 ± 0.014
2,CUUAUCCUCUGGAUCUACUGGGUUACCUCAA,0.0973 ± 0.019
3,CUUAACCUCUGCAUCUACUGGGUUACGUAA,0.155 ± 0.069
4,CUUAUCCUCUGAAUCUACUGGGUUACCUAA,0.109 ± 0.023
5,CUUAAGGAGACCUUCUACUGGGGUACCUAA,< 0.0001
6,CUUAUCCUCUGGAUCUACUGGGUUUCCUUA,0.413 ± 0.15
7,CUUAAGCUCUGGAUCUACAGGGUUACGUAA,0.0394 ± 0.01
8,CUUAUCCUCUGGUUCUUCUGGGUUACCUAA,0.338 ± 0.088
9,CUUAAGGUCUGGAUCUACAGGGUUACCAAA,0.106 ± 0.017
10,CUUAACCUCUCGGAUCUACUGGGUUACCUAA,0.0634 ± 0.017
11,CUUAUCCUCUGGUUCAACUGGGUUACCUAA,0.225 ± 0.063
12,CUUAACCUCUGGUUCUACUGGGUUACCUAA,0.141 ± 0.031
13,CUUAUCCUCUGCAUCUACUGCGUUACCUAA,0.0198 ± 0.0066
14,CUUAAGCUCUGGUUCUACUGGGUUACCUUA,0.126 ± 0.036
15,CUUAUCCUCUGGAUCUACUGGGUUCACCUAA,0.0872 ± 0.017
16,CUUAAGGUCUGGAUCUAGUGGGUUACGUAA,0.0114 ± 0.004
17,CUUAAGCUCUGGAUCUACUGGGCUUACCUAA,0.019 ± 0.0061
18,CUUAAGCUCAGGAUCAACUGGGUUACCUAA,0.0432 ± 0.014
19,CUUAUCCUCUGGAACUACUGGGUUACCUAA,0.188 ± 0.042
20,CUUAUCCUCUGGAUCUACUGGAUUACCUAA,0.0307 ± 0.0083
21,CUUAAGGAGAGGAUCUACAGGGUUACCUUA,0.0102 ± 0.0051
22,CUUAAGGUCUGGAUCUACUGGGAAACCUAA,0.0107 ± 0.0055
23,CUUAAGGAAUGGAUCUACUGGGUUACCUAA,0.0666 ± 0.015
24,CUUAUCCUCUGGAUCUACUGGGUUACCAAA,0.13 ± 0.023

row,Sequence,pre-steady-state target cleavage rate
1,CUUAUCCUCUGGGAUCUACUGGGUUACCUAA,0.137 ± 0.023
2,CUUAAGCUCUGGAUCUACCGGGUUACCUAA,0.0213 ± 0.0061
3,CUUAACCUCUGGAGUCUACUGGGUUACCUAA,0.135 ± 0.031
4,CUUAUCCUCUGGAUCUACUGGGGUUACCUAA,0.0435 ± 0.012
5,CUUAUCCUCUGGAUGUACAGGGUUACCUAA,0.135 ± 0.011
6,CUUAUCCUCUGGAUGUACUGGGUAACCUAA,0.0198 ± 0.0082
7,CUUAACCUCUGCAUGUACUGGGUUACCUAA,0.117 ± 0.016
8,CUUAAGCUCUGGAUGUAGUGGGUUACCUAA,0.061 ± 0.011
9,CUUAUCCUCUGCAUCUACUGGGUUUCCUAA,0.165 ± 0.071
10,CUUAUCCUCUGGUUCUACUGGGUUACGUAA,0.634 ± 0.25
11,CUUAUCCUCUGCAUCUACUGGGUUACGUAA,0.483 ± 0.2
12,CUUAUCCUCUCGAUCUACUCGGUUACCUAA,0.0053 ± 0.0015
13,CUUAAGCUCUGGAUCAACUGGGUUUCCUAA,0.0481 ± 0.015
14,CUUAACCUCUGGGAUCUACUGGGUUACCUAA,0.168 ± 0.03
15,CUUAAGCUCUGGUUCUACUGGGUUACCAAA,0.199 ± 0.063
16,CUUAUCCUCUGGAUCUACUGGGUUACCUCA,0.0902 ± 0.018
17,CUUAUCCUCUGGAACUACUGGGUUACCUUA,0.266 ± 0.073
18,CUUAAGGUCUGGAUCUACAGGGUUAGCUAA,0.0446 ± 0.012
19,CUUAACCUCUUGGAUCUACUGGGUUACCUAA,0.245 ± 0.072
20,CUUAAGGUCUGGAUGUACUGGGAUACCUAA,0.0141 ± 0.01
21,CUUAUCCUCUGGAUCUACUGGGUUACGCUAA,0.174 ± 0.026
22,CUUAUCCUCUGGACUCUACUGGGUUACCUAA,0.0887 ± 0.019
23,CUUAUCCUCUGGAUCUACUGGGUAUCCUAA,0.0336 ± 0.014
24,CUUAAGGAGACCUAGAUCUGGGUAACCAAA,< 0.0001

row,Sequence,pre-steady-state target cleavage rate
1,CUUAAGCACUCGAUCUACUGGGUUACCUAA,0.417 ± 0.15
2,CUUAUCCUCUGGCUCUACUGGGUUACCUAA,1.12 ± 0.3
3,CUUAAGCUCUGGAUCUACUGGGUUCACCUAA,0.0506 ± 0.017
4,CUUAACCUCUGGCUCUACUGGGUUACCUAA,0.8 ± 0.2
5,CUUAACCUCUCGAUCUACUGGGUUACGUAA,0.052 ± 0.017
6,CUUAACCUCUGGUUCAACUGGGUUACCUAA,0.117 ± 0.035
7,CUUAACGUCUGCAUCUACUGGGUUACCUAA,0.126 ± 0.02
8,CUUAUCCUCUGCAUCUACUGGGUUACCUAA,0.275 ± 0.056
9,CUUAAGCUCUGGUAUCUACUGGGUUACCUAA,0.15 ± 0.038
10,CUUAUCCUCUGGAUGUACUGCGUUACCUAA,0.0106 ± 0.0045
11,CUUAAGGUCUGCAUCUACUGGGUUACCUAA,0.0733 ± 0.018
12,CUUAUCCUCUGGAUCUACUGGGUUACCUGAA,0.384 ± 0.17
13,CUUAUCCUCUGCAUCUACUGGGAUACCUAA,0.0522 ± 0.025
14,CUUAACCUCUGGAUUACUGGGUUACCUAA,0.0792 ± 0.024
15,CUUAAGGAGUGGAUCUUCAGGGUUACCUAA,0.0231 ± 0.0065
16,CUUAUCCUCUGGAACUACUGGGUUACCAAA,0.13 ± 0.044
17,CUUAAGGUCUGGGUCUACUGGGUUACCUAA,0.0913 ± 0.015
18,CUUAACCUCUGCAUCUACUGGGUUACCUAA,0.185 ± 0.036
19,CUUAUCCUCUAGGAUCUACUGGGUUACCUAA,0.049 ± 0.012
20,CUUAACCUCUGGAUUCUACUGGGUUACCUAA,0.273 ± 0.093
21,CUUAUCCUCUGGAUCUACUGGGUUUCGUAA,0.171 ± 0.071
22,CUUAACCUCUGGAUCUACUGGGUUACCUAA [g2:g25:cont:t1A],0.101 ± 0.02
23,CUUAUCCUCUGGAUCUACUGGGUUUGCUAA,0.216 ± 0.041
